From PubChem BioAssay (Tox21)
Values joined by “and” are separate entries in the source; they are usually repeats but may differ in a detail not shown here. Identical values can stand only once. Inconclusive results are not listed. Where a call stands in place of a potency, no number is given. Active and inactive are the calls of the source. Unless noted, calls follow the shape of the dose curve; as a rule, active = well fitted curve in the direction sought with a large enough effect in the repeat runs; inconclusive = weak or mixed curves; inactive = no such curve, though single readings can be large; an effect the other way counts as inactive or inconclusive.

What was measured:
[1] = target: Estrogen receptor (Homo sapiens) (UniProt P03372); test: qHTS assay to identify small molecule antagonists of the estrogen receptor alpha (ER-alpha) signaling pathway using the BG1 cell line in the presence of 0.1 nM 17-beta-estradiol (AID 1259244); also: nearly all actives have a fitted effect of over 50% in size; also: potency is read from the fitted curve at half-maximal effect
Procedure, shortened: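 Luciferase signal from VM7Luc4E2 ERE-reporter cells, co-dosed with test compound and 0.1 nM final 17beta-estradiol for 22 h, read with ONE-Glo.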

[2] = qHTS assay to identify small molecule phospholipidosis (PLD) inducers (AID 1259344; active = well fitted curve in the direction sought with a large enough effect; an effect the other way counts as inactive or inconclusive)
Procedure, shortened: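 Image-based: LipidTOX Red pit count/intensity per well and per cell; HepG2, 24 h compound at 37 C, PFA fixation, Hoechst counterstain.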

[3] = qHTS assay to identify small molecule HDAC inhibitors (AID 1259364); also: potency is read from the fitted curve at half-maximal effect;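 also: wild-type HCT-116 cells with endogenous class I/II HDAC activity; nearly all actives have a fitted effect of over 45% in size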
Procedure, shortened: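 HCT-116 wt cells, 1,500/well, overnight attach. Compounds (DMSO) 2 h, 37 °C. HDAC-Glo I/II, 30 min RT. Luminescence.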

[4] = qHTS assay to identify small molecule HDAC inhibitors - cell viability counter screen (AID 1259365); also: nearly all actives have a fitted effect of over 50% in size; also: potency is read from the fitted curve at half-maximal effect
Procedure, shortened: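 Luminescence from CellTiter-Glo, developed 30min at room temperature, reports viability of wild-type HCT-116 cells treated 2hr with compounds at 37 C and 5% CO2 after overnight plating.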

[5] = qHTS assay to identify small molecule antagonists of the sonic hedgehog signaling (Shh) pathway - cell viability counter screen (AID 1259367); also: nearly all actives have a fitted effect of over 55% in size; also: potency is read from the fitted curve at half-maximal effect
Procedure, shortened: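 Tox21 library chemicals were tested on a Gli1-Luc NIH/3T3 clone (2,000 cells/well) stimulated by conditioned medium; viability was quantified as fluorescence from CellTiter-Fluor reagent added at 23 hr.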

[6] = target: Estrogen receptor beta (Homo sapiens) (UniProt Q92731); test: qHTS assay to identify small molecule agonists of the estrogen receptor beta (ER-beta) signaling pathway (AID 1259377; active = well fitted activation curve with a large enough effect in the signal ratio in the repeat runs, not every such curve was filed as active; the % refers to the signal ratio)
Procedure, shortened: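 HEK293T ER-beta-UAS-bla; 2% charcoal-stripped FBS; cells pre-incubated 6 hr, compound 16 hr, 37C/5% CO2; LiveBLAzer B/G FRET substrate 2 h RT; fluorescence intensity read.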

[7] = qHTS assay to identify small molecule agonists of the androgen receptor (AR) signaling pathway in the presence of an antagonist - cell viability counter screen (AID 1259379); also: nearly all actives have a fitted effect of over 25% in size; also: potency is read from the fitted curve at half-maximal effect
Procedure, shortened: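 Each compound was tested at 15 concentrations on MDA-kb2 cells in the presence of 3.0uM nilutamide. Viability was measured by CellTiter-Fluor fluorescence after a 16 hr incubation at 37C in a CO2-free atmosphere.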

[8] = qHTS assay to identify small molecule agonists of the estrogen receptor beta (ER-beta) signaling pathway - cell viability counter screen (AID 1259380); also: nearly all actives have a fitted effect of over 30% in size; also: potency is read from the fitted curve at half-maximal effect
Procedure, shortened: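 Compounds dissolved in DMSO were pin-transferred onto ER-beta-UAS-bla HEK293T cells that had settled 6 hr, and exposure ran 16 hr at 37C. Following the reporter read, CellTiter-Glo luminescence after 30 min at room temperature indicated cytotoxicity.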

[9] = target: Estrogen receptor (Homo sapiens) (UniProt P03372); test: qHTS assay to identify small molecule agonists of the estrogen receptor alpha (ER-alpha) signaling pathway in the presence of an antagonist (AID 1259383; calls by dose curve; also: top concentration of the series differs between compounds; nearly all actives have a fitted effect of over 15% in size)
Procedure, shortened: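 Luminescent ERE-luciferase reporter, VM7Luc4E2 cells (endogenous ER-alpha); 10.0nM ICI-182,780 final; 15-point compound titration; 22hr at 37C; ONE-Glo, 30min RT.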

[10] = qHTS assay to identify small molecule agonists of the estrogen receptor alpha (ER-alpha) signaling pathway in the presence of an antagonist - cell viability counter screen (AID 1259386);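 also: cells exposed to compounds for 22 h at 37 °C before the viability read; nearly all actives have a fitted effect of over 30% in size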; also: potency is read from the fitted curve at half-maximal effect
Procedure, shortened: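 Using estrogen-depleted VM7Luc4E2 cells, the 15-concentration compound series was applied together with 10.0nM ICI-182,780 and incubated 22hr at 37C/5% CO2. Cell viability was then scored by CellTiter-Fluor.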

[11] = target: Progesterone receptor (Homo sapiens) (UniProt P06401); test: qHTS assay to identify small molecule agonists of the progesterone receptor (PR) signaling pathway (AID 1346784; calls by dose curve; also: nearly all actives have a fitted effect of over 30% in size)
Procedure, shortened: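 Beta-lactamase reporter read-out: after 16 hr compound treatment at 37C and a further 2 hr at room temperature with LiveBLAzer B/G FRET substrate, fluorescence was measured in PR-UAS-bla HEK 293T cells grown in 2% charcoal-stripped serum.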

[12] = qHTS assay to identify small molecule agonists of the sonic hedgehog signaling (Shh) pathway - cell viability counter screen (AID 1259366); also: nearly all actives have a fitted effect of over 50% in size; also: potency is read from the fitted curve at half-maximal effect
Procedure, shortened: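 Cytotoxicity counter screen run in the same wells as the Shh reporter assay. NIH/3T3 cells carrying a Gli1 response element–driven luciferase were treated with DMSO-dissolved compounds for 24hr, and live-cell protease activity was measured with CellTiter-Fluor.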

[13] = qHTS assay to identify small molecule agonists of the sonic hedgehog signaling (Shh) pathway (AID 1259368; calls by dose curve;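 also: NIH/3T3-derived 3T3Gli1-Luc cells carrying a stable Gli1-driven firefly luciferase reporter; series mostly up to about 92 µM; nearly all actives have a fitted effect of over 15% in size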)
Procedure, shortened: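 Following a 24 hr incubation with DMSO-dissolved compounds at 37 C, 5% CO2, Gli1-Luc NIH/3T3-derived cells received luciferase reagent for 30 min at room temperature prior to luminescence measurement.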

[14] = qHTS assay to identify small molecule antagonists of the sonic hedgehog signaling (Shh) pathway (AID 1259369; calls by dose curve; also: nearly all actives have a fitted effect of over 45% in size; also: potency is read from the fitted curve at half-maximal effect)
Procedure, shortened: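 Read-out is luminescence from a firefly luciferase gene controlled by the Gli1 response element, in 3T3Gli1-Luc cells pre-incubated 4hr then exposed to compounds and conditioned medium for 24hr.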

[15] = target: Estrogen receptor beta (Homo sapiens) (UniProt Q92731); test: qHTS assay to identify small molecule antagonists of the estrogen receptor beta (ER-beta) signaling pathway (AID 1259378; active = well fitted inhibition curve with a large enough effect in the signal ratio in the repeat runs, not every such curve was filed as active; the % refers to the signal ratio; also: potency is read from the fitted curve at half-maximal effect)
Procedure, shortened: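 ER-beta-UAS-bla HEK293T cells in 2% charcoal-stripped FBS medium treated with compound plus 1nM final 17-beta-estradiol for 16 hr at 37C. Beta-lactamase reporter read by FRET substrate fluorescence after 2 hours at room temperature.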

[16] = target: Androgen receptor (Homo sapiens) (UniProt P10275); test: qHTS assay to identify small molecule agonists of the androgen receptor (AR) signaling pathway in the presence of an antagonist (AID 1259381; calls by dose curve; also: nearly all actives have a fitted effect of over 15% in size)
Procedure, shortened: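 Plated MDA-kb2 cells (3,000/well) were pre-incubated 5hr, given nilutamide (3.0uM final) or buffer, then dosed with compounds in DMSO at 15 concentrations. Luciferase activity was quantified by luminescence after 16hr at 37C.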

[17] = qHTS assay to identify small molecule antagonists of the estrogen receptor beta (ER-beta) signaling pathway - cell viability counter screen (AID 1259382); also: nearly all actives have a fitted effect of over 55% in size; also: potency is read from the fitted curve at half-maximal effect
Procedure, shortened: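 CellTiter-Glo ATP luminescence measured after the LiveBLAzer read in the same wells; ER-beta-UAS-bla HEK293T cells, 16 hr compound treatment with 1nM 17-beta-estradiol agonist at 37C, 5% CO2.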

[18] = qHTS assay to identify small molecule agonists or antagonists of the thyroid stimulating hormone receptor (TSHR) signaling pathway - wild type cell line counter screen (AID 1259384; calls by dose curve)
Procedure, shortened: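 Wild-type Hek293 cells, 800/well, 18 h at 37C, then compound with Ro20-1724 for 30 min RT. cAMP by HTRF (cAMP-d2/anti-cAMP cryptate), 1 h RT, fluorescence read. 15 concentrations, triplicates.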

[19] = target: Thyrotropin receptor (Homo sapiens) (UniProt P16473); test: qHTS assay to identify small molecule antagonists of the thyroid stimulating hormone receptor (TSHR) signaling pathway (AID 1259385; calls by dose curve; also: nearly all actives have a fitted effect of over 20% in size)
Procedure, shortened: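 TSHR-HEK293 cells (800/well) plated 18 h, then compounds with Ro20-1724 and TSH at 1.5 ng/mL final, 30 min at room temperature. cAMP quantified by HTRF (cAMP-d2/anti-cAMP-cryptate, 1 h); 15 concentrations in triplicate.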

[20] = target: Progesterone receptor (Homo sapiens) (UniProt P06401); test: qHTS assay to identify small molecule antagonists of the progesterone receptor (PR) signaling pathway (AID 1346795; active = well fitted inhibition curve with a large enough effect in the signal ratio in the repeat runs, not every such curve was filed as active; the % refers to the signal ratio; also: potency is read from the fitted curve at half-maximal effect)
Procedure, shortened: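 Read-out is fluorescence from the LiveBLAzer B/G FRET substrate, cleaved by a UAS-controlled beta-lactamase in PR-UAS-bla HEK293T cells after 16 hr exposure to compound plus 1 nM promegestone (final), followed by 2 hr at room temperature.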

Chain of Androgen receptor (Homo sapiens) (P10275 whole entry, looked up): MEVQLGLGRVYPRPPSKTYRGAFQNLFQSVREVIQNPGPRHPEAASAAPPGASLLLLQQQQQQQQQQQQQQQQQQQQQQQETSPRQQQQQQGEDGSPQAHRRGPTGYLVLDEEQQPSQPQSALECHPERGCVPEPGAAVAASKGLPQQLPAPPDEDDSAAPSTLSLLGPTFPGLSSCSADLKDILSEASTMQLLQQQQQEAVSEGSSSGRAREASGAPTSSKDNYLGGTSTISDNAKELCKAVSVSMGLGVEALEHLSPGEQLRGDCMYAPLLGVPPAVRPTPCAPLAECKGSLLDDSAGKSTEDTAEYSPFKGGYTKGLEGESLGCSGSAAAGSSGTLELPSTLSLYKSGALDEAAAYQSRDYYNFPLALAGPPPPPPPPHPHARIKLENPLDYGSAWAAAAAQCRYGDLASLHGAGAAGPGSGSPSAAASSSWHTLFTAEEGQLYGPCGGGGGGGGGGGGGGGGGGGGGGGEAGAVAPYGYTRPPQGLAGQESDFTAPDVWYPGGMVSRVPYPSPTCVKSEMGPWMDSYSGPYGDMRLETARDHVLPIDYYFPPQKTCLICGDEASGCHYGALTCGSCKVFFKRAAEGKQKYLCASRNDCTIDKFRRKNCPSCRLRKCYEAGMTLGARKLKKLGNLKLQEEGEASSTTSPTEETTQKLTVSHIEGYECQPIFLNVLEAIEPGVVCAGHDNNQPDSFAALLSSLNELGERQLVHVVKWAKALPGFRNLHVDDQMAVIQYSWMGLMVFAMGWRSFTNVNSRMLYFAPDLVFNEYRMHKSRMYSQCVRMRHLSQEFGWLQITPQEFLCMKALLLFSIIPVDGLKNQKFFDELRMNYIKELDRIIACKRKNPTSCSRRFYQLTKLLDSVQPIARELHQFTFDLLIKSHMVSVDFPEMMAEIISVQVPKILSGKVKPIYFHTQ
Chain of Estrogen receptor beta (Homo sapiens) (Q92731 whole entry, looked up): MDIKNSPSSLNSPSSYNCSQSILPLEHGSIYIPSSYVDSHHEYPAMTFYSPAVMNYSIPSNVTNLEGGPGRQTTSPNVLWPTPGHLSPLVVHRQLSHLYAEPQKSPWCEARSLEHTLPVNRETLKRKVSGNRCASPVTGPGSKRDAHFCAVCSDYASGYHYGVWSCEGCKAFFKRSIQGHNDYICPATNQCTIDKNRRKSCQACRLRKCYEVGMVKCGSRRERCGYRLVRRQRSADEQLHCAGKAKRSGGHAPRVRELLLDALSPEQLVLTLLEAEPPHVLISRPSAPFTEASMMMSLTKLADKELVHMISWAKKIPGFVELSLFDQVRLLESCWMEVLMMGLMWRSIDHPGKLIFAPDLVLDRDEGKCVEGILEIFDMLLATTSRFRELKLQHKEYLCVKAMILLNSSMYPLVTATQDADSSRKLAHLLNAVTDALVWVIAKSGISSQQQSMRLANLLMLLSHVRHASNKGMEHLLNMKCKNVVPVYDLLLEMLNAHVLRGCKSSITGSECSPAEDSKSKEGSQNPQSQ
Chain of Thyrotropin receptor (Homo sapiens) (P16473 whole entry, looked up): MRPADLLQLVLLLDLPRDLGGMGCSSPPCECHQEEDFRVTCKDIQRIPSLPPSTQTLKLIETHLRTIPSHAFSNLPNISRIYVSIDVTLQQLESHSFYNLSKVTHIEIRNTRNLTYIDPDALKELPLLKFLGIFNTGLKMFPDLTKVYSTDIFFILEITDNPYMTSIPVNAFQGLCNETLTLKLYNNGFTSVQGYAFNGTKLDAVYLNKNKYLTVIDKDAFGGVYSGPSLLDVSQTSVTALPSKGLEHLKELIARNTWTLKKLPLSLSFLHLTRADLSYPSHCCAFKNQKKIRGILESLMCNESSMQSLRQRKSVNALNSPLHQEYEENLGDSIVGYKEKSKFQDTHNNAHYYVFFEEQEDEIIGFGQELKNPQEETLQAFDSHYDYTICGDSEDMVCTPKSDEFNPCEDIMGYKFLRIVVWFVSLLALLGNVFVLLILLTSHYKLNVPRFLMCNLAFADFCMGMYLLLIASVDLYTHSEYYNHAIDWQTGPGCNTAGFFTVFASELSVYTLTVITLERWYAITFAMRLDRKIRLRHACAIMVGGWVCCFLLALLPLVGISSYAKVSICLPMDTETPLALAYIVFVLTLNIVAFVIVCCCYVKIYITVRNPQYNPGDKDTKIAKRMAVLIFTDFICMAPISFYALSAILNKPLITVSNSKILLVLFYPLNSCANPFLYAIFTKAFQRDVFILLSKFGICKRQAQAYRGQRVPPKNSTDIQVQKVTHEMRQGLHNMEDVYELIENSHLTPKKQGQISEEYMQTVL
Chain of Progesterone receptor (Homo sapiens) (P06401 whole entry, looked up): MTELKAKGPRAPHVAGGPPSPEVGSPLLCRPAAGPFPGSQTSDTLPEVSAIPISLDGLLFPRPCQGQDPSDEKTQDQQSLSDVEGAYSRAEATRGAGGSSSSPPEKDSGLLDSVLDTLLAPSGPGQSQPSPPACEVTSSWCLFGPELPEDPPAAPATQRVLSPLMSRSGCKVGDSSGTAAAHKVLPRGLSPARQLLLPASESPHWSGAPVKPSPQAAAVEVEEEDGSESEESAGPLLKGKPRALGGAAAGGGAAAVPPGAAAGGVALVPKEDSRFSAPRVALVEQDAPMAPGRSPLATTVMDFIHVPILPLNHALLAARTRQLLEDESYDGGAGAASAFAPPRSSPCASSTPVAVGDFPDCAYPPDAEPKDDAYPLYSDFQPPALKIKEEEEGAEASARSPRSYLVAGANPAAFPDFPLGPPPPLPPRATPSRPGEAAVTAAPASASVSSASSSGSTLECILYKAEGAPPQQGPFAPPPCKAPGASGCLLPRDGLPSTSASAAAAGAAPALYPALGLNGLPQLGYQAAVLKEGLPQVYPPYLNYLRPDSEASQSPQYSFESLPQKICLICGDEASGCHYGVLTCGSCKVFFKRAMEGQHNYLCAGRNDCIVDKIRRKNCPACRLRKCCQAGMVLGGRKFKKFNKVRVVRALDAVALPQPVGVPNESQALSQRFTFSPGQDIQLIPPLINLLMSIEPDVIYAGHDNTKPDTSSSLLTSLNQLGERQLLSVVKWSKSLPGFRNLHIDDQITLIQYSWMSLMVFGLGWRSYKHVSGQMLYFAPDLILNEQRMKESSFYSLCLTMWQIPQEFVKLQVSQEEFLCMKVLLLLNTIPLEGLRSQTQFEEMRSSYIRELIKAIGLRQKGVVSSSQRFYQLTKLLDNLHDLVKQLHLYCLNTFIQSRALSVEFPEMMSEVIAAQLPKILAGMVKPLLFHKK
Chain of Estrogen receptor (Homo sapiens) (P03372 whole entry, looked up): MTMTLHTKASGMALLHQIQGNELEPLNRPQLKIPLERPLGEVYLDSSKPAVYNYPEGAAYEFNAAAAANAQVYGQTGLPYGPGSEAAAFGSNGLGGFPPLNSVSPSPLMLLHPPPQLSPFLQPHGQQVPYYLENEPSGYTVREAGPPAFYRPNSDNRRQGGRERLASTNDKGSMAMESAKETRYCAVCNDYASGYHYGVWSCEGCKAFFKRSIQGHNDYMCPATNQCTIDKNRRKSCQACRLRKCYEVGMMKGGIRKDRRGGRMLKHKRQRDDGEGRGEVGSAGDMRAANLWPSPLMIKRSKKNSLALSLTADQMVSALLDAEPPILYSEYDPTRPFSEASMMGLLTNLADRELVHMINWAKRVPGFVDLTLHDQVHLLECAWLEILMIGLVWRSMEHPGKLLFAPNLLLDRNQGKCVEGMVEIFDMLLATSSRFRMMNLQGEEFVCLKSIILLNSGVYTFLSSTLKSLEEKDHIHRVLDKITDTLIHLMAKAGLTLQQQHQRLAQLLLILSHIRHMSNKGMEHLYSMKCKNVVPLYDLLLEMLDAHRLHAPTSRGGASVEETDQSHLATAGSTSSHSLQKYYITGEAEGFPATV

SMILES	Potency [1]	Potency [2]	Potency [3]	Potency [4]	Potency [5]	Potency [6]	Potency [7]	Potency [8]	Potency [9]	Potency [10]	outcome [11]	Potency [12]	Potency [13]	Potency [14]	Potency [15]	Potency [16]	Potency [17]	outcome [18]	Potency [19]	Potency [20]
CC(C)N=C(N)/N=C(\N)Nc1ccc(Cl)cc1	inactive	inactive	inactive	inactive	inactive	inactive	inactive	23.7 µM (active)	inactive	inactive	inactive	–	–	–	–	–	–	–	–	–
CC1=CP(=O)(c2ccccc2)CC1 (stereo not drawn)	inactive	–	inactive	inactive	inactive	inactive	inactive	inactive	inactive	inactive	inactive	inactive	inactive	inactive	inactive	inactive	inactive	inactive	inactive	inactive
CC1CNCC(C)O1 (stereo not drawn)	inactive	–	inactive	inactive	inactive	inactive	inactive	inactive	inactive	inactive	inactive	inactive	inactive	inactive	inactive	inactive	inactive	inactive	inactive	inactive
CCCCCCS	inactive	–	inactive	inactive	inactive	inactive	inactive	inactive	inactive	inactive	inactive	inactive	inactive	inactive	inactive	inactive	inactive	inactive	inactive	inactive
C=C(c1ccc(C(=O)O)cc1)c1cc2c(cc1C)C(C)(C)CCC2(C)C	12.2 µM (active)	inactive	inactive	inactive	inactive	–	inactive	34.4 µM (active) and 33.5 µM (active)	inactive	–	–	inactive	–	–	8.41 µM (active)	–	34.4 µM (active) and 29.8 µM (active)	–	–	–
CC(=O)c1ccccc1N	inactive	–	inactive	inactive	inactive	inactive	inactive	inactive	inactive	inactive	–	inactive	inactive	inactive	inactive	–	inactive	inactive	inactive	inactive
C[Si](C)O[Si](C)C	inactive	–	inactive	inactive	inactive	inactive	inactive	inactive	inactive	inactive	inactive	inactive	inactive	inactive	inactive	–	inactive	inactive	inactive	inactive
CC(C)CCOCCC(C)C	inactive	–	inactive	inactive	inactive	inactive	inactive	inactive	inactive	inactive	inactive	inactive	inactive	inactive	inactive	inactive	–	inactive	inactive	inactive
C#CC(O)CCC (stereo not drawn)	inactive	–	inactive	inactive	inactive	inactive	inactive	inactive	inactive	inactive	inactive	inactive	inactive	inactive	inactive	–	inactive	inactive	–	inactive
COc1ccc(-n2nc(CCC(=O)N(C)O)cc2-c2ccc(Cl)cc2)cc1	26.6 µM (active)	–	inactive	inactive	inactive	inactive	–	7.5 µM (active)	inactive	–	–	inactive	inactive	8.41 µM (active)	7.5 µM (active)	inactive	–	inactive	–	–
O=CC1CC1	inactive	–	inactive	inactive	inactive	inactive	inactive	inactive	inactive	inactive	–	inactive	inactive	inactive	inactive	inactive	inactive	inactive	–	inactive
O=C1OC(=O)c2cccc3cccc1c23	inactive	–	inactive	inactive	inactive	inactive	–	inactive	inactive	–	inactive	inactive	inactive	inactive	inactive	–	inactive	inactive	–	inactive
O=C1OC(=O)c2ccc3c4c(ccc1c24)C(=O)OC3=O	inactive	–	inactive	inactive	inactive	–	inactive	inactive	inactive	inactive	inactive	inactive	inactive	inactive	inactive	–	inactive	inactive	inactive	inactive
CCCCCCCC(C)=O	inactive	–	inactive	inactive	inactive	inactive	inactive	inactive	inactive	inactive	inactive	inactive	inactive	inactive	inactive	–	inactive	inactive	inactive	inactive
COC(=O)CC#N	inactive	–	inactive	inactive	inactive	inactive	inactive	inactive	inactive	inactive	inactive	inactive	inactive	inactive	inactive	–	inactive	inactive	inactive	inactive
CCOC(=O)N1CCC(=C2c3ccc(Cl)cc3CCc3cccnc32)CC1	61.1 µM (active)	–	inactive	inactive	inactive	inactive	–	48.6 µM (active) and 26.6 µM (active)	inactive	inactive	–	61.1 µM (active)	inactive	43.3 µM (active) and 13.3 µM (active)	15.4 µM (active)	–	54.5 µM (active)	–	–	13.7 µM (active)
CCc1ccc(O)c(C(C)(C)C)c1	inactive	–	inactive	inactive	inactive	inactive	inactive	–	inactive	inactive	inactive	inactive	inactive	inactive	inactive	–	–	inactive	inactive	–
CC(=O)C=O	inactive	–	inactive	inactive	inactive	–	inactive	inactive	inactive	–	inactive	inactive	inactive	inactive	inactive	inactive	inactive	–	–	inactive
CCc1cccc(CC)c1N(COC)C(=O)CS(=O)(=O)O	inactive	–	inactive	inactive	inactive	inactive	inactive	inactive	inactive	inactive	inactive	inactive	inactive	inactive	inactive	–	inactive	inactive	–	inactive
Cc1cccc(N(C)C)c1	inactive	–	inactive	inactive	inactive	–	inactive	inactive	inactive	inactive	inactive	inactive	inactive	inactive	inactive	inactive	inactive	inactive	inactive	inactive
CCN=C1C=CC(=C(c2ccc(N(CC)CC)cc2)c2ccc(N(CC)CC)cc2)c2ccccc21	0.682 µM (active)	–	27.1 µM (active)	34.2 µM (active)	24.2 µM (active)	inactive	2.16 µM (active)	27.1 µM (active)	inactive	9.63 µM (active)	–	21.6 µM (active)	inactive	0.0963 µM (active)	–	inactive	21.6 µM (active)	–	–	–
c1ccc2c(c1)CCC2	inactive	–	inactive	inactive	inactive	inactive	–	inactive	inactive	inactive	inactive	inactive	inactive	inactive	inactive	inactive	inactive	inactive	inactive	inactive
CCN(CC)CCCN(c1ccccc1)C1Cc2ccccc2C1	inactive	–	inactive	inactive	inactive	inactive	29.8 µM (active)	11.9 µM (active)	inactive	inactive	inactive	inactive	inactive	15 µM (active)	–	–	–	inactive	–	inactive
COc1ccccc1C=O	inactive	–	inactive	inactive	inactive	inactive	inactive	inactive	inactive	inactive	–	inactive	inactive	inactive	inactive	inactive	–	inactive	inactive	inactive
CC1(C)C(=O)N(CO)C(=O)N1CO	inactive	–	inactive	inactive	inactive	inactive	–	inactive	inactive	inactive	inactive	inactive	inactive	inactive	inactive	–	inactive	inactive	inactive	inactive
CN1CN(C)CN(C)C1	inactive	–	inactive	inactive	inactive	inactive	inactive	inactive	inactive	inactive	–	inactive	inactive	inactive	–	–	inactive	inactive	inactive	inactive
CCCCCCCCCCCCCOP(=O)(O)O	inactive	–	inactive	inactive	inactive	inactive	inactive	–	inactive	–	–	inactive	inactive	inactive	–	–	inactive	inactive	–	–
Cn1cnc2ncnc(N)c21	inactive	–	inactive	inactive	inactive	inactive	inactive	inactive	inactive	inactive	–	inactive	inactive	inactive	inactive	–	inactive	inactive	inactive	inactive
O=S(=O)(O)CCCN1CCOCC1	inactive	–	inactive	inactive	inactive	inactive	–	inactive	inactive	inactive	–	inactive	inactive	inactive	inactive	–	inactive	inactive	inactive	inactive
